Molecular target: Hexose transporter 1 (Plasmodium falciparum) (UniProt O97467)
Assay: ST_JUDE_LEISH: Cytotoxicity at 2uM final concentration against transgenic Leishmania Mexicana promastigotes LmPfHT that are glucose transport deficient and complemented with the Plasmodium falciparum hexose transporter. Activity is measured by DNA content using SYBR green in vitro
Assay type: functional

Row | SMILES | inhibition [%]
1 | Cc1nc2ccc3ccc(CNc4ccc(C(=O)N[C@@H](CCC(=O)O)C(=O)N[C@@H](Cc5cccs5)C(=O)O)c(F)c4)cc3c2c(=O)[nH]1 | 7.51
2 | O=C(NCCc1ccc(F)cc1)c1ccc(N2CCN(c3ccncc3)CC2)nc1 | 0.74
3 | Oc1ccc(CCNc2nc(NCc3cccc(OCc4cccc(F)c4)c3)nc(N3CCNCC3)n2)cc1 | 0.71
4 | Nc1nc(O)c2c(n1)CCc1c(Br)cccc1-2 | -0.59
5 | COc1ccc2nccc([C@@H](O)CN3CCC(NCc4cc5ccccc5[nH]4)CC3)c2c1 | 23.5
6 | c1ccc(Oc2ccc(Nc3ccnc4cc(-c5csc(CN6CCCCC6)n5)ccc34)cc2)nc1 | 1.27
7 | Cc1c(-c2cccc(NC(=O)C(C)(C)Oc3ccc(Cl)cc3)c2)nc2ncccn12 | -1.86
8 | COc1cccc(CNC[C@@H](O)[C@H](Cc2ccccc2)NC(=O)c2cc(NC(C)C)cc(N3CCCCS3(=O)=O)c2)c1 | 1.05
9 | O=C(NC1CCN(c2ccnc3cc(Cl)ccc23)C1)c1ccc(F)cc1 (stereo not given) | 2.61
10 | Cc1c(C(C)(C)C)ccc2nc(N)nc(N)c12 | 63.5
11 | O=C(NCCN1CCCCC1)c1ccc(Nc2nccc(Nc3ccc(Oc4ccccc4)cc3)n2)cc1 | 8.31
12 | O=C(Nc1cccc(OCc2ccccc2)c1)c1ccc(CN2CCC(Cc3ccccc3)CC2)cc1 | -1.67
13 | NCCNc1ccc([N+](=O)[O-])cc1C(=O)Nc1cccc(Cl)c1 | 4.41
14 | CC(=O)c1c(CC(=O)O)c2ccccc2n1O | 4.52
15 | Cc1ccc2nc(C)cc(NC(=O)Nc3ccc(N(C)C)cc3)c2c1 | 5.69
16 | COc1ccccc1C1CCN(C2CCC(NC(=O)/C=C/c3cc(C(F)(F)F)ccc3F)CC2)CC1 (stereo not given) | 2.36
17 | NCC(=O)Nc1cccc(Nc2nccc(-c3c(-c4cccc(NC(=O)c5ccccc5)c4)nn4ccccc34)n2)c1 | 7.49
18 | Cc1nnc2c(NC(=O)NC3CCCC3)cc3cc(-c4ccc(CN5CCN(C)CC5)cc4)ccc3n12 | 4.95
19 | CCOC(=O)c1ccc(NC(=O)N(Cc2ccc(-c3cccc(CN4CCNCC4)c3)cc2)C2CCN(Cc3ccccc3)CC2)cc1 | 1.96
20 | COc1ccc2nccc([C@@H](O)CN3CCC(NC(=O)/C=C/c4c[nH]c5c(C)cccc45)CC3)c2c1 | 1.23

Row | SMILES | inhibition [%]
21 | CC[C@H](C)CNC(=O)c1cncc(-c2cccc(CNC3Cc4ccccc4C3)c2)c1 | 0.31
22 | Cc1cccc2nc(-c3ccc(-c4ccc(CN5CCOCC5)cc4)cc3)[nH]c12 | 3.46
23 | CC(C)Cn1c(Sc2ccc(C#N)c([N+](=O)[O-])c2)nnc1-c1ccc(N(C)C)cc1 | 0.63
24 | COc1cc(Br)c(S(=O)(=O)n2cc(CN3CCC(N)CC3)c3cc(Cl)ccc32)cc1OC | 2.11
25 | COc1ccccc1C1CCN(C2CCC(NC(=O)c3cc(-c4ccc(Cl)cc4)cs3)CC2)CC1 (stereo not given) | 2.96
26 | CN1CCC(C(=O)N(Cc2ccc(-c3ccc(CNCCc4ccc(S(C)(=O)=O)cc4)cn3)cc2)Cc2cccc(F)c2)CC1 | 0.58
27 | CCNS(=O)(=O)c1ccc(Oc2ccc([N+](=O)[O-])cc2)cc1 | -1.31
28 | O=C(Nc1ccc(Cn2ncc(N3CCCNCC3)c(Cl)c2=O)cc1)Nc1ccc(OCc2ccccc2)cc1 | -0.65
29 | COc1ccc(-c2cccc(NC(=O)c3cccc(Cl)c3)c2)cc1CN1CCN(C)CC1 | 12
30 | CCCN(CCC)C(=O)c1cc(C(=O)N[C@@H](Cc2ccccc2)[C@H](O)CNC(C)(C)c2cccc(OC)c2)cc(N2CCCCS2(=O)=O)c1 | 1.53
31 | CCCCc1nc2nc(N)nc(N)c2cc1CCC | 6.46
32 | Cc1nccn1CCNC(=O)CN1CCC2(CCC1=O)CC(=O)c1ccccc1O2 (stereo not given) | 7.32
33 | Cc1[nH]c(C)c(-c2ccc(Oc3cccc(Cl)c3)cc2)c(=O)c1Cl | 7.78
34 | O=c1cc(NCCCNCc2cccc(OC(F)(F)C(F)F)c2)[nH]c2ccccc12 | 7.27
35 | Cc1cc2nc(-c3ccc(/C=C/C(=O)NC4CCCCC4)cc3)[nH]c2cc1C | 1.82
36 | N#Cc1ccc(C(=O)Nc2cc(-c3cccc(O)c3)cc3[nH]ncc23)cc1 | 2.33
37 | CC(C)NCc1cccc(-c2ccc(-c3nc4cc(C(F)(F)F)ccc4[nH]3)cc2)c1 | 6.19
38 | CC(=O)N1N=C(c2ccc(F)cc2)Sc2c1nc(-c1ccccc1)n2C(C)=O | 7.94
39 | Cc1ccc(CN2CCCN(Cc3cccc(C(=O)Nc4ccc(C(C)(C)C)cc4)c3)CC2)s1 | 2.76
40 | COc1ccc(C(=O)N[C@@H](CC(C)C)C(=O)NC2CC[C@@H](C)N(C(=O)Nc3ccc(Cl)cc3)CC2=O)cc1OCCN1CCOCC1 (stereo not given in full) | 3.66

From ChEMBL document CHEMBL3433997, “St. Jude Leishmania screening dataset” (2016)
